# Source: ChEMBL document CHEMBL1961873, “Compounds: GSK PKIS; Assays: Nanosyn kinase panel” (2012)
# Molecular target: T1, Serine/threonine-protein kinase 3 (Homo sapiens) (UniProt Q13188)
# T1 sequence (whole entry): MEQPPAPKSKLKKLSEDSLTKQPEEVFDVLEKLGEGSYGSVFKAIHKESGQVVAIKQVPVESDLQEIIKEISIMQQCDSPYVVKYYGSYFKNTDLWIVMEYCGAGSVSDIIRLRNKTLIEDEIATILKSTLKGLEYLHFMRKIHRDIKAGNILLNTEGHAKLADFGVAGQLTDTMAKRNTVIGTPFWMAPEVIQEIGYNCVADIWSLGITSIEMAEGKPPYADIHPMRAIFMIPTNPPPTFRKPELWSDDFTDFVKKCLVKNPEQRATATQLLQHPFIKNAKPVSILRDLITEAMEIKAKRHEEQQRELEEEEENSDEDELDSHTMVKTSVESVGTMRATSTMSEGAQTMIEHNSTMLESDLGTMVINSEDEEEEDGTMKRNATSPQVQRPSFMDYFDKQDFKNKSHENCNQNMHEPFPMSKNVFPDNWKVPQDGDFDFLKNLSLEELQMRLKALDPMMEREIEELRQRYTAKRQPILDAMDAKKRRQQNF
# Conditions: at 1 µM
# 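Also: each value is the mean inhibition of MST2.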
row,Structure (SMILES),inhibition
1,Nc1nccc(-c2c(-c3ccc(F)cc3)nn3cc(C(F)(F)F)ccc23)n1,-0.81%
2,CN1CCN(C(=O)c2ccc(NC(=O)Nc3ccc(N(C)c4ccnc(Nc5ccc(CS(C)(=O)=O)cc5)n4)cc3)cc2)CC1,28.3%
3,CCn1c(-c2nonc2N)nc2c(C#CC(C)(C)O)nc(OCCNC)cc21,7.27%
4,COc1ccc(-c2nn3ncccc3c2-c2ccnc(Nc3cccc(C(F)(F)F)c3)n2)cc1,5.12%
5,Cc1ccc(C(=O)NC2CC2)cc1-c1ccc2[nH]ncc2c1,-2.04%
6,Cc1ccc2c(c1)/C(=N/Nc1ccc(S(N)(=O)=O)cc1)C(=O)N2,55%
7,FC(F)(F)c1ccc(-c2nn3ncccc3c2-c2ccnc(Nc3ccc4c(c3)OCCO4)n2)cc1,8.12%
8,NS(=O)(=O)c1ccc(Nc2cc(-c3cccc(O)c3)n[nH]2)cc1,13.4%
9,Cc1cc(O)cc(C)c1/C=C/c1cncc(C(=O)N(C)C)c1,2.26%
10,COc1cc(Nc2nccc(-c3cnn4ncccc34)n2)cc(OC)c1,29.6%
11,COc1cccc(-n2ncc3c(N/N=C/c4ccc(C)cc4)ncnc32)c1,11.4%
12,[O-][S+]1CCN(Cc2ccc(-c3ccc4ncnc(Nc5ccc(OCc6ccccc6)c(Cl)c5)c4c3)o2)CC1,0.41%
13,COc1ccc2ncnc(Nc3ccc(OCc4ccccc4)cc3)c2c1,3.92%
14,CN(C)C(=O)O[C@H]1CN[C@H](C#Cc2cc3ncnc(Nc4ccc(OCc5cccc(F)c5)c(Cl)c4)c3s2)C1,3%
15,NS(=O)(=O)c1ccc(NC=C2C(=O)Nc3ccc4ncsc4c32)cc1,78.2%
16,CS(=O)(=O)CCNCc1nc(-c2ccc3ncnc(Nc4ccc(OCc5cccc(C(F)(F)F)c5)cc4)c3c2)cs1,6.28%
17,CCS(=O)(=O)c1ccc(OC)c(Nc2nccc(N(C)c3ccc4c(C)n[nH]c4c3)n2)c1,5.24%

row,Structure (SMILES),inhibition
1,Nc1nccc(-c2c(-c3ccc(F)cc3)ncn2CCCN2CCOCC2)n1,5.71%
2,COC(=O)c1ccc2c(c1)C(=Cc1cc(Br)c(O)c(Br)c1)C(=O)N2,19.5%
3,COc1cc2ncnc(Nc3ccc4c(cnn4Cc4ccccc4)c3)c2cc1OC,5.68%
4,O=S(=O)(CCOCc1ccc(-c2ccc3ncnc(Nc4ccc(OCc5cccc(F)c5)c(Cl)c4)c3c2)o1)c1ccccc1,5.7%
5,NC(=O)c1sc(-n2cnc3ccccc32)cc1OCc1ccccc1Br,5.83%
6,NS(=O)(=O)c1cccc(-c2cc3ccncc3cc2OCc2ccccc2)c1,11%
7,Cc1cc(Cl)cc2c1NC(=O)C2=NNc1ccc(S(N)(=O)=O)cc1,6.48%
8,Oc1cccc(-c2nc(-c3ccccc3)[nH]c2-c2ccncc2)c1,7.6%
9,COC(=O)Nc1nc2cc(Oc3ccc(NC(=O)Nc4cccc(Br)c4)cc3)ccc2[nH]1,3.92%
10,Nc1nccc(C#Cc2cncnc2Nc2ccc(OCc3cccc(F)c3)c(Cl)c2)n1,7.32%
11,O=C1Nc2ccc(-c3cccnc3)cc2C1=Cc1cc(Br)c(O)c(Br)c1,37.3%
12,Nc1ccc(C#Cc2cncnc2Nc2ccc(OCc3cccc(F)c3)c(Cl)c2)cc1,4.05%
13,NS(=O)(=O)c1cccc(Nc2cc(-c3ccc(F)cc3)n[nH]2)c1,13.4%
14,CCS(=O)(=O)c1ccc(OC)c(Nc2ncc(-c3cccc(OC)c3)o2)c1,7.22%
15,CCn1c(-c2nonc2N)nc2ccc(F)cc21,6.55%
16,O=C1Nc2ccccc2/C1=C/Nc1ccc2[nH]c(=O)[nH]c2c1,59.4%
17,CS(=O)(=O)Nc1cccc(-c2ccc3c(NC(=O)C4CC4)n[nH]c3c2)c1,4.09%
